We go through nine compounds from PubChem BioAssay.

The structures appear in SMILES notation. The list shows a part of the results. Calls of active or inactive are those of the source. Unless noted, no stated cut-off is given here; in the data, active means response below about 74% or above about 130%; inactive means in between.

The target of assay [1] is Regulator of G-protein signaling 16 (Homo sapiens) (UniProt O15492). The assay can be described thus: small molecules altering RGS protein interactions with GNAO1 – biochemical, multiplexed beads, flow cytometry, RGS4/7/8/16/19, primary screen (AID 1504).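 Further: fluorescently labeled Galpha-o bound to GDP with aluminium fluoride binding biotinylated RGS beads.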 The following applies: multiplexed bead flow cytometry, measured here: RGS16 interaction, at 10 µM.
Assay [2] deals with Regulator of G-protein signaling 19 (Homo sapiens) (UniProt P49795). Described as above. The following applies: multiplexed bead flow cytometry, measured here: RGS19 interaction, at 10 µM.
Assay [3] addresses Regulator of G-protein signaling 7 (Homo sapiens) (UniProt P49802). Described as above. The following applies: multiplexed bead flow cytometry, measured here: RGS7 interaction, at 10 µM.
Assay [4] addresses Regulator of G-protein signaling 8 (Homo sapiens) (UniProt P57771). Described as above. Particulars: multiplexed bead flow cytometry, measured here: RGS8 interaction, at 10 µM.
Assay [5] in a line: interference with biotin-avidin bead interaction – biochemical, flow cytometry, bead-based, counter-screen for RGS protein interaction modulators (AID 1783;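 active means inhibition above 50%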;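 further: median green fluorescence of gated singlet beads compared with DMSO control wells; 0% = DMSO wells and 100% = complete loss of bead fluorescence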). The following applies: streptavidin beads, fluorescein-biotin binding; at 10 µM, stronger effect = higher value.
The target in assay [6] is Guanine nucleotide-binding protein G(o) subunit alpha (Homo sapiens) (UniProt P09471). The assay can be described thus: retest of RGS8-Galphao interaction hits – biochemical, multiplexed bead flow cytometry, single concentration, confirmation (AID 1836; in the data active means binding response below about 72% or above about 130%; inactive means in between;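 further: Galphao activated as GDP AlF4 complex before binding bead RGS8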). The following applies: bead-based flow cytometry RGS8-Galphao binding, fluorescence; at 10 µM; actives lie on both sides.
Chain of Guanine nucleotide-binding protein G(o) subunit alpha (Homo sapiens) (P09471 whole entry, looked up): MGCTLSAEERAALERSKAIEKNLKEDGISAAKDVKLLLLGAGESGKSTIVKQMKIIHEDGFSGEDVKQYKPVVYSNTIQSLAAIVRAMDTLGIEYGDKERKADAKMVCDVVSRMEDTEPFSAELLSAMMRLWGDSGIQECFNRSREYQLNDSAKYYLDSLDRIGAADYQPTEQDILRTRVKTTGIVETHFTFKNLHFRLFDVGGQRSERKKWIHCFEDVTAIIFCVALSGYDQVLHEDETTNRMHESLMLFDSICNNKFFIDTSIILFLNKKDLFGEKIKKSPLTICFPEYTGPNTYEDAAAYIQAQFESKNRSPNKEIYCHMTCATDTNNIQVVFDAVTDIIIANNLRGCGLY

Assay [7] shares this target. The assay can be described thus: retest of RGS7-Galphao interaction hits – biochemical, multiplexed bead flow cytometry, single concentration, confirmation (AID 1837; in the data active means response below about 75% or above about 130%; inactive means in between;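 further: fluorescent Galphao activated with GDP and aluminum fluoride binding bead-coupled RGS7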). Particulars: bead-based flow cytometry RGS7-Galphao binding; at 10 µM; actives lie on both sides.
For assay [8], the target named is Regulator of G-protein signaling 16 (Homo sapiens) + Guanine nucleotide-binding protein G(o) subunit alpha (Homo sapiens) (UniProt O15492+P09471). The assay can be described thus: RGS16 and Galphao interaction regulators – biochemical, single concentration, multiplexed bead flow cytometry, confirmation (AID 1838).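 Further: Galphao activated as the GDP aluminium fluoride complex binding bead-coupled RGS16.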 Particulars: bead-based flow cytometry, at 10 µM, actives lie on both sides.
Chain of Regulator of G-protein signaling 16 (Homo sapiens) + Guanine nucleotide-binding protein G(o) subunit alpha (Homo sapiens) (O15492 whole entry, looked up): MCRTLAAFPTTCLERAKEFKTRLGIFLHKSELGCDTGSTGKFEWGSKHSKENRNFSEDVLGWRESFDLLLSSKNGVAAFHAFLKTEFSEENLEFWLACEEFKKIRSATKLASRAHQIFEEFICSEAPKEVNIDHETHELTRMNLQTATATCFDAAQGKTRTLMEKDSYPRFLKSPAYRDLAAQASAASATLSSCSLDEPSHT
Chain of Regulator of G-protein signaling 16 (Homo sapiens) + Guanine nucleotide-binding protein G(o) subunit alpha (Homo sapiens) (P09471 whole entry, looked up): as the sequence (P09471 whole entry, looked up) above

Assay [9] concerns the target Guanine nucleotide-binding protein G(o) subunit alpha (Homo sapiens) (UniProt P09471). The assay can be described thus: RGS4 and Galphao interaction regulators – biochemical, single concentration, multiplexed bead flow cytometry, confirmation (AID 1840; in the data active means binding response below about 74% or above about 130%; inactive means in between). Particulars: at 10 µM, actives lie on both sides.
Assay [10] deals with Guanine nucleotide-binding protein G(o) subunit alpha (Homo sapiens) + Regulator of G-protein signaling 19 (Homo sapiens) (UniProt P09471+P49795). The assay can be described thus: RGS19 interaction with Gαo, hit retest – biochemical, single point, multiplexed bead flow cytometry, confirmation (AID 1841; in the data active means response below about 50% or above about 160%; inactive means in between;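 further: 100% = no compound control and 0% = blank background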). Particulars: bead-based flow cytometry RGS19-Galphao binding; at 10 µM; actives lie on both sides.
Chain of Guanine nucleotide-binding protein G(o) subunit alpha (Homo sapiens) + Regulator of G-protein signaling 19 (Homo sapiens) (P09471 whole entry, looked up): as above
Chain of Guanine nucleotide-binding protein G(o) subunit alpha (Homo sapiens) + Regulator of G-protein signaling 19 (Homo sapiens) (P49795 whole entry, looked up): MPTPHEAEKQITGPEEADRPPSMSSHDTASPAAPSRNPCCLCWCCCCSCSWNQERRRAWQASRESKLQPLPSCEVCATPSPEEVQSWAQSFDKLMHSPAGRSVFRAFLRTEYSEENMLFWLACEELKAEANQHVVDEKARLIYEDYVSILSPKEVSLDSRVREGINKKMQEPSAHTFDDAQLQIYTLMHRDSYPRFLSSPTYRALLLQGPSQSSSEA

Turning to `CCOC(=O)NNc1cc(C(F)(F)F)ccn1`, the RGS16–Galpha-o binding response in [1] is 148%. The RGS19–Galpha-o binding response in assay [2] came out at 84.9%. Besides, the RGS7–Galpha-o binding response in [3] amounted to 66.9%. The RGS8–Galpha-o binding response in assay [4] is 133%. In [5], the inhibition is -0.7% (inactive). Moreover, the binding response (% of control) in assay [6] is 104% (inactive); in assay [9] it was 102% (inactive). Further, the figures for the response (percent of control binding) in assay [7] and in assay [10] were 107% (inactive) and 109% (inactive), respectively. The response (% of control binding) in assay [8] is 104% (inactive).

For `COCCNC(=S)N/N=C/c1c(C)[nH]c2ccccc12`, in assay [1], the RGS16–Galpha-o binding response came to 153%. In [2], this compound came in with an RGS19–Galpha-o binding response of 993%. The RGS7–Galpha-o binding response in assay [3] came to 142%. Further, the RGS8–Galpha-o binding response in [4] worked out at 105%. Besides, the inhibition in [5] is 0.1% (inactive). Also, the binding response (% of control) is 105% (inactive) in [6] and 161% [activator] (active) in assay [9]. For the same compound, the values for the response (percent of control binding) in assay [7] and in assay [10] were 212% [activator] (active) and 225% (active), respectively. In addition, the response (% of control binding) in [8] is 134% [activator] (active).

With `CCC(=O)N1CCC(C(N)=O)(N2CCCCC2)CC1`, the RGS16–Galpha-o binding response in assay [1] stood at 417%. In assay [2], this compound gave an RGS19–Galpha-o binding response of 90.3%. Moreover, the RGS7–Galpha-o binding response in assay [3] turned out to be 161%. In addition, the RGS8–Galpha-o binding response in [4] worked out at 163%. Moreover, the inhibition in assay [5] was 2% (inactive). The binding response (% of control) in assay [6] is 93.5% (inactive); in assay [9], 94.8% (inactive). The response (percent of control binding) in assay [7] is 90.7% (inactive); in assay [10], 88.3% (inactive). Also, the response (% of control binding) in [8] is 94.8% (inactive).

With `CCOC(=O)C1Sc2[nH]c(=O)sc2C(c2ccc(Cl)cc2)C1C(=O)OCC` (stereo not drawn), in assay [1], the RGS16–Galpha-o binding response was -39.2%. The same compound displayed an RGS19–Galpha-o binding response in [2] of 128%. Also, the RGS7–Galpha-o binding response in [3] is -17.7%. This compound also had an RGS8–Galpha-o binding response in assay [4] of 7.38%.

Turning to `O=C(CN1CCOCC1)Nc1ccccc1`, the RGS16–Galpha-o binding response in assay [1] stood at 297%. For the same compound, the RGS19–Galpha-o binding response in assay [2] is 103%. The RGS7–Galpha-o binding response in assay [3] was 112%. Also, in [4], the RGS8–Galpha-o binding response was found to be 145%. Besides, the inhibition in assay [5] is 2.3% (inactive). Also, the binding response (% of control) in assay [6] was 97.1% (inactive); in assay [9] it was 97.7% (inactive). Besides, the response (percent of control binding) in [7] was 92.3% (inactive); in [10], 97.1% (inactive). Moreover, the response (% of control binding) in [8] is 94.4% (inactive).

In the case of `COc1cccc(C(=O)NCCSc2ccc(Br)cc2)c1`, the RGS16–Galpha-o binding response in assay [1] was 11.1%. In addition, the RGS19–Galpha-o binding response in assay [2] is 1100%. The RGS7–Galpha-o binding response in assay [3] came to 16.5%. The compound further registered an RGS8–Galpha-o binding response in assay [4] of 20.7%. Moreover, the inhibition in assay [5] was -0.2% (inactive). Besides, the values for the binding response (% of control) in assay [6] and in assay [9] were 103% (inactive) and 104% (inactive), respectively. The response (percent of control binding) was 106% (inactive) in assay [7] and 83.7% (inactive) in assay [10]. Moreover, in [8], the response (% of control binding) was 104% (inactive).

Take `CCOc1ccccc1NC(=O)c1cc(S(=O)(=O)N2CCC3(CC2)OCCO3)ccc1F`: the RGS16–Galpha-o binding response in assay [1] is 4.15%. This compound showed an RGS19–Galpha-o binding response in [2] of 139%. For the same compound, in assay [3], the RGS7–Galpha-o binding response came out at 15.2%. Besides, the RGS8–Galpha-o binding response in assay [4] amounted to 33%.

Regarding `COc1ccc(-c2nn(-c3ccccc3)cc2C(=O)Nc2nccs2)cc1OC`, the RGS16–Galpha-o binding response in [1] came to 24.6%. In addition, the RGS19–Galpha-o binding response in [2] was 172%. In addition, the RGS7–Galpha-o binding response in [3] was determined as 102%. For the same compound, the RGS8–Galpha-o binding response in [4] came out at 75%. Besides, the inhibition in [5] is -2.4% (inactive). For the same compound, the binding response (% of control) was 102% (inactive) in assay [6] and 101% (inactive) in assay [9]. Further, the response (percent of control binding) was 99.8% (inactive) in [7] and 112% (inactive) in assay [10]. Besides, the response (% of control binding) in assay [8] is 103% (inactive).

As to `Cc1cc2nc(C)n(CCCNC(=O)Nc3ccccc3)c2cc1C`, the RGS16–Galpha-o binding response in assay [1] turned out to be 283%. Further, the RGS19–Galpha-o binding response in assay [2] came to 94.8%. Also, the RGS7–Galpha-o binding response in [3] was 180%. Also, the RGS8–Galpha-o binding response in assay [4] was found to be 170%. In addition, the inhibition in assay [5] was -0.5% (inactive). Also, the binding response (% of control) in assay [6] was 102% (inactive); in [9] it was 104% (inactive). Besides, the figures for the response (percent of control binding) in assay [7] and in [10] were 104% (inactive) and 97.2% (inactive), respectively. Also, the response (% of control binding) in assay [8] is 103% (inactive).
